Source: paper PMC9911399, “Two distinct binding modes provide the RNA-binding protein RbFox with extraordinary sequence specificity”
Numbering of substitutions follows the chain as printed; changes in the protein carry UniProt numbers. Whole data set: some 16,000 sequences, median “ka relative to ugcaugu” near 0.096, cut for the highest 2% near 0.35. Shown is part of a subset that was picked to be rich in the highest values.

T1: RBFOX1 RRM RbFoxmut (Fox-RRM*) (Homo sapiens, UniProt Q9NWB1 109-208, R118D;E147R;N151S;E152T)
T1 sequence: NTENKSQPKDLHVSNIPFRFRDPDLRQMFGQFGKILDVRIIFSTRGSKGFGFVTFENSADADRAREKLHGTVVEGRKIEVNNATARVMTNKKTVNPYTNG

B1: AUGCCGC (DNA:RNA)
RNA: GGGAGACCGGAAUUCAGAUUGUCCAUGCCGCUUAAAUCCCGUCGUAGCCACCA
DNA 1: CAATCTGAATTCCGGTCTCCC
DNA 2: TGGTGGCTACGACGGGATT
B2: ACACGGC (DNA:RNA)
RNA: B1 RNA with U26C, G27A, C29G
DNA 1: CAATCTGAATTCCGGTCTCCC
DNA 2: TGGTGGCTACGACGGGATT
B3: UUUUCCC (DNA:RNA)
RNA: B1 RNA with A25U, G27U, C28U, G30C
DNA 1: CAATCTGAATTCCGGTCTCCC
DNA 2: TGGTGGCTACGACGGGATT
B4: GGGACUG (DNA:RNA)
RNA: B1 RNA with A25G, U26G, C28A, G30U, C31G
DNA 1: CAATCTGAATTCCGGTCTCCC
DNA 2: TGGTGGCTACGACGGGATT
B5: UCCAGUU (DNA:RNA)
RNA: GGGAGACCGGAAUUCAGAUUGUCCUCCAGUUUUAAAUCCCGUCGUAGCCACCA
DNA 1: CAATCTGAATTCCGGTCTCCC
DNA 2: TGGTGGCTACGACGGGATT
B6: CGAUCAG (DNA:RNA)
RNA: B1 RNA with A25C, U26G, G27A, C28U, G30A, C31G
DNA 1: CAATCTGAATTCCGGTCTCCC
DNA 2: TGGTGGCTACGACGGGATT
B7: AUUGUAA (DNA:RNA)
RNA: B1 RNA with G27U, C28G, C29U, G30A, C31A
DNA 1: CAATCTGAATTCCGGTCTCCC
DNA 2: TGGTGGCTACGACGGGATT
B8: UUUGUUC (DNA:RNA)
RNA: B1 RNA with A25U, G27U, C28G, C29U, G30U
DNA 1: CAATCTGAATTCCGGTCTCCC
DNA 2: TGGTGGCTACGACGGGATT
B9: GCGCGAC (DNA:RNA)
RNA: B1 RNA with A25G, U26C, C29G, G30A
DNA 1: CAATCTGAATTCCGGTCTCCC
DNA 2: TGGTGGCTACGACGGGATT
B10: UUAAGCC (DNA:RNA)
RNA: B5 RNA with C26U, C27A, U30C, U31C
DNA 1: CAATCTGAATTCCGGTCTCCC
DNA 2: TGGTGGCTACGACGGGATT
B11: CCCGAUC (DNA:RNA)
RNA: B5 RNA with U25C, A28G, G29A, U31C
DNA 1: CAATCTGAATTCCGGTCTCCC
DNA 2: TGGTGGCTACGACGGGATT
B12: CUUCGGU (DNA:RNA)
RNA: B1 RNA with A25C, G27U, C29G, C31U
DNA 1: CAATCTGAATTCCGGTCTCCC
DNA 2: TGGTGGCTACGACGGGATT
B13: AAGGCAA (DNA:RNA)
RNA: B1 RNA with U26A, C28G, G30A, C31A
DNA 1: CAATCTGAATTCCGGTCTCCC
DNA 2: TGGTGGCTACGACGGGATT
B14: AAAAUGC (DNA:RNA)
RNA: B1 RNA with U26A, G27A, C28A, C29U
DNA 1: CAATCTGAATTCCGGTCTCCC
DNA 2: TGGTGGCTACGACGGGATT
B15: UGAAUGA (DNA:RNA)
RNA: B5 RNA with C26G, C27A, G29U, U30G, U31A
DNA 1: CAATCTGAATTCCGGTCTCCC
DNA 2: TGGTGGCTACGACGGGATT
B16: UGAUUGA (DNA:RNA)
RNA: B1 RNA with A25U, U26G, G27A, C28U, C29U, C31A
DNA 1: CAATCTGAATTCCGGTCTCCC
DNA 2: TGGTGGCTACGACGGGATT
B17: UGAUGAA (DNA:RNA)
RNA: B5 RNA with C26G, C27A, A28U, U30A, U31A
DNA 1: CAATCTGAATTCCGGTCTCCC
DNA 2: TGGTGGCTACGACGGGATT
B18: AGAAUGC (DNA:RNA)
RNA: B1 RNA with U26G, G27A, C28A, C29U
DNA 1: CAATCTGAATTCCGGTCTCCC
DNA 2: TGGTGGCTACGACGGGATT
B19: AGAUUGC (DNA:RNA)
RNA: B1 RNA with U26G, G27A, C28U, C29U
DNA 1: CAATCTGAATTCCGGTCTCCC
DNA 2: TGGTGGCTACGACGGGATT
B20: UCGUUCG (DNA:RNA)
RNA: B5 RNA with C27G, A28U, G29U, U30C, U31G
DNA 1: CAATCTGAATTCCGGTCTCCC
DNA 2: TGGTGGCTACGACGGGATT
B21: AGCCUAC (DNA:RNA)
RNA: B1 RNA with U26G, G27C, C29U, G30A
DNA 1: CAATCTGAATTCCGGTCTCCC
DNA 2: TGGTGGCTACGACGGGATT
B22: CCUGUCC (DNA:RNA)
RNA: B1 RNA with A25C, U26C, G27U, C28G, C29U, G30C
DNA 1: CAATCTGAATTCCGGTCTCCC
DNA 2: TGGTGGCTACGACGGGATT
B23: GAUUAGG (DNA:RNA)
RNA: B1 RNA with A25G, U26A, G27U, C28U, C29A, C31G
DNA 1: CAATCTGAATTCCGGTCTCCC
DNA 2: TGGTGGCTACGACGGGATT
B24: CGCAGCG (DNA:RNA)
RNA: B5 RNA with U25C, C26G, U30C, U31G
DNA 1: CAATCTGAATTCCGGTCTCCC
DNA 2: TGGTGGCTACGACGGGATT
B25: UGGCCUC (DNA:RNA)
RNA: B1 RNA with A25U, U26G, G30U
DNA 1: CAATCTGAATTCCGGTCTCCC
DNA 2: TGGTGGCTACGACGGGATT
B26: UGCUGCC (DNA:RNA)
RNA: B5 RNA with C26G, A28U, U30C, U31C
DNA 1: CAATCTGAATTCCGGTCTCCC
DNA 2: TGGTGGCTACGACGGGATT
B27: AUUUGCC (DNA:RNA)
RNA: B1 RNA with G27U, C28U, C29G, G30C
DNA 1: CAATCTGAATTCCGGTCTCCC
DNA 2: TGGTGGCTACGACGGGATT
B28: UGUUGCC (DNA:RNA)
RNA: B5 RNA with C26G, C27U, A28U, U30C, U31C
DNA 1: CAATCTGAATTCCGGTCTCCC
DNA 2: TGGTGGCTACGACGGGATT
B29: UGGCCUG (DNA:RNA)
RNA: B1 RNA with A25U, U26G, G30U, C31G
DNA 1: CAATCTGAATTCCGGTCTCCC
DNA 2: TGGTGGCTACGACGGGATT
B30: UUGCCUG (DNA:RNA)
RNA: B1 RNA with A25U, G30U, C31G
DNA 1: CAATCTGAATTCCGGTCTCCC
DNA 2: TGGTGGCTACGACGGGATT
B31: UGUAGCC (DNA:RNA)
RNA: B5 RNA with C26G, C27U, U30C, U31C
DNA 1: CAATCTGAATTCCGGTCTCCC
DNA 2: TGGTGGCTACGACGGGATT
B32: AUUGCCU (DNA:RNA)
RNA: B1 RNA with G27U, C28G, G30C, C31U
DNA 1: CAATCTGAATTCCGGTCTCCC
DNA 2: TGGTGGCTACGACGGGATT
B33: UGUGGCC (DNA:RNA)
RNA: B5 RNA with C26G, C27U, A28G, U30C, U31C
DNA 1: CAATCTGAATTCCGGTCTCCC
DNA 2: TGGTGGCTACGACGGGATT
B34: UGCCUUG (DNA:RNA)
RNA: B5 RNA with C26G, A28C, G29U, U31G
DNA 1: CAATCTGAATTCCGGTCTCCC
DNA 2: TGGTGGCTACGACGGGATT
B35: UGCCUCC (DNA:RNA)
RNA: B1 RNA with A25U, U26G, G27C, C29U, G30C
DNA 1: CAATCTGAATTCCGGTCTCCC
DNA 2: TGGTGGCTACGACGGGATT
B36: CAUUGCC (DNA:RNA)
RNA: B1 RNA with A25C, U26A, G27U, C28U, C29G, G30C
DNA 1: CAATCTGAATTCCGGTCTCCC
DNA 2: TGGTGGCTACGACGGGATT

The binders below were run against T1, RBFOX1 RRM RbFoxmut (Fox-RRM*) (assay: EMSA; HiTS-Eq, 1 nM pool, 10 min; buffer printed only for the single-RNA assays: 10 mM Tris pH 7.5, 150 mM NaCl, 3.4 mM EDTA, 0.001% NP-40, 30 C). Settings: tags: His6 N-terminal (pET28a); label: 5' 32P.
Summary of the method: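 Purified wild-type or mutant RbFox RRM at increasing concentrations was equilibrated with 1 nM of 5′-radiolabelled RNA carrying 7 randomized nucleotides for 10 min in 50 µL. Unbound RNA was separated by 8% native PAGE and sequenced. Relative association constants came from read-count changes of each RNA species compared with the control reaction, normalised to the cognate motif.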

Row | Binder | binding signal
1 | B1 | 0.11 KA relative to UGCAUGU
2 | B2 | 0.115 KA relative to UGCAUGU
3 | B3 | 0.0312 KA relative to UGCAUGU
4 | B4 | 0.266 KA relative to UGCAUGU
5 | B5 | 0.0717 KA relative to UGCAUGU
6 | B6 | 0.0789 KA relative to UGCAUGU
7 | B7 | 0.154 KA relative to UGCAUGU
8 | B8 | 0.0935 KA relative to UGCAUGU
9 | B9 | 0.0897 KA relative to UGCAUGU
10 | B10 | 0.106 KA relative to UGCAUGU
11 | B11 | 0.0576 KA relative to UGCAUGU
12 | B12 | 0.095 KA relative to UGCAUGU
13 | B13 | 0.061 KA relative to UGCAUGU
14 | B14 | 0.0633 KA relative to UGCAUGU
15 | B15 | 0.46 KA relative to UGCAUGU
16 | B16 | 0.209 KA relative to UGCAUGU
17 | B17 | 0.122 KA relative to UGCAUGU
18 | B18 | 0.408 KA relative to UGCAUGU

Row | Binder | binding signal
19 | B19 | 0.14 KA relative to UGCAUGU
20 | B20 | 0.218 KA relative to UGCAUGU
21 | B21 | 0.0767 KA relative to UGCAUGU
22 | B22 | 0.074 KA relative to UGCAUGU
23 | B23 | 0.0809 KA relative to UGCAUGU
24 | B24 | 0.135 KA relative to UGCAUGU
25 | B25 | 0.106 KA relative to UGCAUGU
26 | B26 | 0.298 KA relative to UGCAUGU
27 | B27 | 0.257 KA relative to UGCAUGU
28 | B28 | 0.296 KA relative to UGCAUGU
29 | B29 | 0.359 KA relative to UGCAUGU
30 | B30 | 0.377 KA relative to UGCAUGU
31 | B31 | 0.141 KA relative to UGCAUGU
32 | B32 | 0.108 KA relative to UGCAUGU
33 | B33 | 0.263 KA relative to UGCAUGU
34 | B34 | 1.27 KA relative to UGCAUGU
35 | B35 | 0.155 KA relative to UGCAUGU
36 | B36 | 0.374 KA relative to UGCAUGU
